# Experimental data taken from the supplement of paper PMC8728848.
# Shown is part of a subset that was picked to be rich in the strongest signals.
# B1: PX9961M-bvu-482-23-482 (Bacteroides vulgatus) (protein)
# chain: WLDLAPSTQVDTETSINVLSDIEFTLNGIYSTMQSSDAYSGRLVYYGDVTGDDMQAVSSTKRTGNYYRFNFTKDNGPSSHWSYLYSIIQNCNLILMNVDKLSIDEDETEYKNDLKGQALAIRGMALFDLTRIFGYPYLKDNGASLGVPIVKELSTIDSKPARNTVAECYTEIISDLKNSTELLSGDFNKGKVNRWAAMTLLSRVYLYKGEYNEALTMAENAIKGAEKEGYALWTNEEYPTAWGNDASASNPGEILFEIVNLTTDSPGKESMGYLNSYNGYDDMCITCSFYQLLKKDPKDVRLKILSFDKKYYAYVNKYQPQQGENITDANIPLIRLSEAYLNAAEAAVQTGDNAKAVKYLNSIVQRANPENSVEGKTLTLENVLDERRKELVAEGHRMYDVIRNGMTVKRIDVKDSDINKTKHNTAYMEYDWNFHKILLPIPKKEMDANPNMKQNPGYVD
# Tests used:
# Test in all cases: glycan array binding signal (z-score within array); higher = stronger binding
# Conditions in all cases: glycan notation: IUPAC condensed, linker removed
# Gal6S(b1-4)Glc6S = molecular target: Gal6S(b1-4)Glc6S
# In short: (§1)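 Columns mapping to the same glycan were averaged after glycan names were converted to IUPAC-condensed notation. The data come from 3228 arrays in the Consortium for Functional Glycomics database, limited to those with an available protein sequence. Binding is reported as a within-array Z-score averaged across arrays of one protein sequence and across linkers.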
# Gal6S(b1-4)GlcNAc6S = molecular target: Gal6S(b1-4)GlcNAc6S
# In short: as §1
# GalNAc(b1-4)GlcNAc6S = molecular target: GalNAc(b1-4)GlcNAc6S
# In short: as §1
# [1] = molecular target: GlcNAc(a1-4)Gal(b1-4)GlcNAc
# In short: as §1
# [2] = molecular target: GlcNAc(a1-6)Gal(b1-4)GlcNAc
# In short: as §1
# GlcNAc(b1-3)Fuc = molecular target: GlcNAc(b1-3)Fuc
# In short: as §1
# GlcNAc(b1-3)Gal(b1-4)Glc = molecular target: GlcNAc(b1-3)Gal(b1-4)Glc
# In short: as §1
# [3] = molecular target: GlcNAc(b1-3)Gal(b1-4)GlcNAc(b1-2)[GlcNAc(b1-3)Gal(b1-4)GlcNAc(b1-6)]Man(a1-6)[GlcNAc(b1-3)Gal(b1-4)GlcNAc(b1-2)Man(a1-3)]Man(b1-4)GlcNAc(b1-4)GlcNAc
# In short: as §1
# [4] = molecular target: GlcNAc(b1-3)Gal(b1-4)GlcNAc(b1-3)Gal(b1-4)GlcNAc(b1-2)Man(a1-3)[GlcNAc(b1-3)Gal(b1-4)GlcNAc(b1-3)Gal(b1-4)GlcNAc(b1-2)Man(a1-6)]Man(b1-4)GlcNAc(b1-4)[Fuc(a1-6)]GlcNAc
# In short: as §1
# [5] = molecular target: GlcNAc(b1-3)Gal(b1-4)GlcNAc(b1-3)Gal(b1-4)GlcNAc(b1-3)Gal(b1-4)GlcNAc(b1-2)[GlcNAc(b1-3)Gal(b1-4)GlcNAc(b1-3)Gal(b1-4)GlcNAc(b1-3)Gal(b1-4)GlcNAc(b1-6)]Man(a1-6)[GlcNAc(b1-3)Gal(b1-4)GlcNAc(b1-3)Gal(b1-4)GlcNAc(b1-3)Gal(b1-4)GlcNAc(b1-2)Man(a1-3)]Man(b1-4)GlcNAc(b1-4)[Fuc(a1-6)]GlcNAc
# In short: as §1
# [6] = molecular target: GlcNAc(b1-3)Gal(b1-4)GlcNAc(b1-3)Gal(b1-4)GlcNAc(b1-3)Gal(b1-4)GlcNAc(b1-3)Gal(b1-4)GlcNAc(b1-2)[GlcNAc(b1-3)Gal(b1-4)GlcNAc(b1-3)Gal(b1-4)GlcNAc(b1-3)Gal(b1-4)GlcNAc(b1-3)Gal(b1-4)GlcNAc(b1-6)]Man(a1-6)[GlcNAc(b1-3)Gal(b1-4)GlcNAc(b1-3)Gal(b1-4)GlcNAc(b1-3)Gal(b1-4)GlcNAc(b1-3)Gal(b1-4)GlcNAc(b1-2)Man(a1-3)]Man(b1-4)GlcNAc(b1-4)[Fuc(a1-6)]GlcNAc
# In short: as §1
# [7] = molecular target: GlcNAc(b1-3)Gal(b1-4)GlcNAc(b1-6)[GlcNAc(b1-3)Gal(b1-3)]GalNAc
# In short: as §1
# [8] = molecular target: Man(a1-2)Man(a1-2)Man(a1-6)[Man(a1-3)]Man
# In short: as §1
# [9] = molecular target: Man(a1-3)[Man(a1-6)]Man(a1-6)[Man(a1-3)]Man
# In short: as §1
# Neu5Ac(a2-3)Gal = molecular target: Neu5Ac(a2-3)Gal
# In short: as §1
# [10] = molecular target: Neu5Ac(a2-3)Gal(b1-3)GalNAc(b1-4)[Neu5Ac(a2-8)Neu5Ac(a2-3)]Gal(b1-4)Glc
# In short: as §1
# [11] = molecular target: Neu5Ac(a2-3)Gal(b1-3)GlcNAc(b1-2)Man
# In short: as §1
# [12] = molecular target: Neu5Ac(a2-3)Gal(b1-4)GlcNAc(b1-3)Gal(b1-4)GlcNAc(b1-3)GalNAc
# In short: as §1
# [13] = molecular target: Neu5Ac(a2-3)Gal(b1-4)GlcNAc(b1-3)GalNAc
# In short: as §1
# [14] = molecular target: Neu5Ac(a2-3)Gal(b1-4)[Fuc(a1-3)]GlcNAc
# In short: as §1
# [15] = molecular target: Neu5Ac(a2-6)Gal(b1-4)GlcNAc
# In short: as §1
# [16] = molecular target: Neu5Ac(a2-6)Gal(b1-4)GlcNAc(b1-2)Man(a1-3)Man(b1-4)GlcNAc(b1-4)GlcNAc
# In short: as §1
# [17] = molecular target: Neu5Ac(a2-6)Gal(b1-4)GlcNAc(b1-2)Man(a1-6)[Man(a1-3)]Man(b1-4)GlcNAc(b1-4)GlcNAc
# In short: as §1
# [18] = molecular target: Neu5Ac(a2-6)Gal(b1-4)GlcNAc(b1-3)GalNAc
# In short: as §1
# [19] = molecular target: Neu5Ac(a2-8)Neu5Ac(a2-3)[Gal(b1-3)GalNAc(b1-4)]Gal(b1-4)Glc
# In short: as §1
# [20] = molecular target: Neu5Ac(a2-8)Neu5Gc(a2-3)Gal(b1-4)GlcNAc
# In short: as §1
# Neu5Ac(b2-6)GalNAc = molecular target: Neu5Ac(b2-6)GalNAc
# In short: as §1
binder,measurement,setting,value
B1,glycan array binding signal (z-score),Gal6S(b1-4)Glc6S,-0.529
same,glycan array binding signal (z-score),Gal6S(b1-4)GlcNAc6S,-0.084
same,glycan array binding signal (z-score),GalNAc(b1-4)GlcNAc6S,-0.209
same,glycan array binding signal (z-score),[1],-0.43
same,glycan array binding signal (z-score),[2],-0.826
same,glycan array binding signal (z-score),GlcNAc(b1-3)Fuc,0.451
same,glycan array binding signal (z-score),GlcNAc(b1-3)Gal(b1-4)Glc,-0.369
same,glycan array binding signal (z-score),[3],-0.33
same,glycan array binding signal (z-score),[4],0.761
same,glycan array binding signal (z-score),[5],1.99
same,glycan array binding signal (z-score),[6],1.58
same,glycan array binding signal (z-score),[7],0.464
same,glycan array binding signal (z-score),[8],0.455
same,glycan array binding signal (z-score),[9],2.74
same,glycan array binding signal (z-score),Neu5Ac(a2-3)Gal,-0.037
same,glycan array binding signal (z-score),[10],0.996
same,glycan array binding signal (z-score),[11],0.535
same,glycan array binding signal (z-score),[12],-0.629
same,glycan array binding signal (z-score),[13],0.638
same,glycan array binding signal (z-score),[14],-0.48
same,glycan array binding signal (z-score),[15],0.329
same,glycan array binding signal (z-score),[16],-0.834
same,glycan array binding signal (z-score),[17],0.152
same,glycan array binding signal (z-score),[18],-0.573
same,glycan array binding signal (z-score),[19],-0.531
same,glycan array binding signal (z-score),[20],18
same,glycan array binding signal (z-score),Neu5Ac(b2-6)GalNAc,-0.083
